Measured values from ChEMBL document CHEMBL3433997, “St. Jude Leishmania screening dataset” (2016).

These molecules were tested against Hexose transporter 1 (Plasmodium falciparum) (UniProt O97467) (assay: ST_JUDE_LEISH: Cytotoxicity at 2uM final concentration against transgenic Leishmania Mexicana promastigotes LmPfHT that are glucose transport deficient and complemented with the Plasmodium falciparum hexose transporter. Activity is measured by DNA content using SYBR green in vitro).
Format: functional

Row | SMILES | inhibition
1 | Cn1ccnc1S(=O)(=O)CCNCc1ccc(-c2ccc3ncnc(Nc4ccc(OCc5cccc(F)c5)c(Cl)c4)c3c2)o1 | 6.11%
2 | CCOc1ccc(CCCON2C(=N)N=C(N)NC2(C)C)cc1 | 10.4%
3 | O=C(NCC1CCN(Cc2ccsc2)C1)c1cc(-c2cccc(C(F)(F)F)c2)cs1 (stereo not given) | 0.91%
4 | COc1ccc2nccc([C@@H](O)CN3CCC(NCc4ccc5c(n4)NCCC5)CC3)c2c1 | 6.43%
5 | CCCOc1ccc(NC(=O)c2cccs2)cc1Cl | 8.57%
6 | CCCc1cc(Cc2cnc(N)nc2N)cc(CCC)c1OCCCCC(=O)OCC | 2.3%
7 | CC(=O)Nc1ccc(CN2CCC(NC(=O)c3ccc(-c4ccc(N(C)C)cc4)s3)CC2)cc1 | 1.82%
8 | Cc1cc2c(/C=C/C(=O)NC3CCC(CCN4CCc5ccc(C#N)cc5CC4)CC3)cccc2[nH]1 (stereo not given) | 4.14%
9 | O=C(Nc1cccc(-c2cccc(-c3nc4ccccc4[nH]3)c2)c1)c1cccnc1 | 2.73%
10 | COc1ccc2nccc(N3CCC(NCCNS(=O)(=O)c4ccc5c(c4)NC(=O)CS5)C3)c2n1 (stereo not given) | -1.18%
11 | Cc1nnc2c(NC(=O)NC3CCCC3)cc3cc(-c4ccc(CN(C)C)cc4)ccc3n12 | 1.31%
12 | c1cc(Nc2nc(-c3ccc(-c4csc(Nc5ccncc5)n4)cc3)cs2)ccn1 | -1.56%
13 | CN(C)c1cc(C(=O)N[C@@H](Cc2ccccc2)[C@H](O)CNC2CCCCC2)cc2[nH]ccc12 | 4.72%
14 | Cc1cccc(CNc2nc(C)cc(NCCC(=O)NCc3cccc(F)c3)n2)c1 | 7.53%
15 | O=C1Nc2ccc3ncccc3c2/C1=C/Nc1ccc(N2CCN(CCO)CC2)cc1 | 2.28%
16 | NC(=O)c1ccccc1OCC(=O)Nc1cccc(-c2ccc(-c3nc4cc(C(F)(F)F)ccc4[nH]3)cc2)c1 | 3.99%
17 | CC(C)c1cccc(C(C)C)c1NC(=O)NNC(=O)c1ccc(CCN2CCC(c3nc(COCC(F)(F)F)c(-c4ccc(F)cc4)o3)CC2)cc1 | 11.4%
18 | Cc1ccc(NC(=O)c2ccc(CN3CCCN(CC4CCCCC4)CC3)cc2)cc1C | 7.13%
19 | CC(C)c1ccc(NC(=O)c2ccc(CN3CCCN(Cc4cccc(O)c4)CC3)cc2)cc1 | 4.76%
20 | COc1cccc(-c2cnc(N)c(-c3nc4ccc(F)cc4[nH]3)c2)c1 | 7.53%

Row | SMILES | inhibition
21 | CC(=O)Nc1cccc(C(=O)Nc2ccc(-c3cccc(-c4nc5cc(C(F)(F)F)ccc5[nH]4)c3)cc2)c1 | 0.32%
22 | O=C(C=Cc1ccc(Cl)c(Cl)c1)NCCCCCN1CCC(CCCNC(=O)c2sc3ccccc3c2Cl)CC1 | 0.72%
23 | O=C(/C=C/c1ccc(-c2ccccc2)cc1)NCCCCCN1CCC(c2c[nH]c3ccccc23)CC1 | 4.35%
24 | Cc1cccc2nc(-c3cccc(-c4cccc(NC(=O)CNC(=O)c5ccc(O)cc5)c4)c3)[nH]c12 | -0.56%
25 | OC(c1ccc2ccccc2c1)C1CN(CCc2ccccc2)CCC1(O)c1ccccc1 (stereo not given) | -3.49%
26 | Cc1nc(C)c(-c2ccc(Oc3ccc([S+](C)[O-])cc3)cc2)c(O)c1Br (stereo not given) | 3.7%
27 | Brc1ccc(Nc2nc(NCC3CCCO3)c3ccccc3n2)cc1 (stereo not given) | 22.3%
28 | Cc1n[nH]c(C)c1C1CCN(CC2CCC(NC(=O)/C=C/c3ccc(Cl)c(Cl)c3)CC2)CC1 (stereo not given) | 4.25%
29 | COC(=O)c1cccc(NC(=O)NC2CCN(c3ccnc(Nc4ccc(F)cc4)n3)C2)c1 (stereo not given) | 1.14%
30 | Cc1cc(N[C@@H](Cc2ccccc2)C(=O)NCc2cccs2)nc(NCCc2ccc(F)cc2)n1 | 8.93%
31 | COc1ccc(CCCCN2C(=O)C(c3ccccc3)(c3ccccc3)N=C2N)cc1 | 4.05%
32 | Fc1cc(Cl)ccc1Nc1ccnc2cc(-c3scnc3CNCCN3CCOCC3)ccc12 | 1.16%
33 | COC(=O)c1ccc(Nc2nccc(Nc3ccc(Oc4ccccc4)cc3)n2)cc1 | 9.95%
34 | OCCN1CCN(Cc2cccc(-c3ccc(-c4nc5cc(C(F)(F)F)ccc5[nH]4)s3)c2)CC1 | -3.19%
35 | CCOC(=O)C1=C(C)N=c2sc(=Cc3ccccc3O)c(=O)n2C1c1ccc(OC)c2ccccc12 (stereo not given) | -0.06%
36 | c1cc(CNC2Cc3ccccc3C2)cc(-c2cnc(N3CCNCC3)nc2)c1 | 2.77%
37 | COc1ccc(C(=O)Nc2nonc2-c2ccc(OC)c(OC)c2)cc1Cl | -0.18%
38 | CC1CN(c2ccnc3ccc(Sc4ccc(Oc5ccccc5)cc4)cc23)CC(C)N1 (stereo not given) | 2.41%
39 | O=C(NCc1ccccc1)Nc1ccc(-c2ccc(-c3nc4cc(C(F)(F)F)ccc4[nH]3)cc2)cc1 | 4.48%
40 | COc1ccc(N2CCN(c3nc(Nc4ccc(NC(C)=O)cc4)nc(N4CCCC4)n3)CC2)cc1 | 1.16%
